High-throughput results (PubChem)
A selection: hits, their analogues and other compounds. The true share with any hit is near 3.7%.
WRN helicase inh: inhibitors of human WRN helicase. 360,000 tested, 0.46% active. Potency, µM (series often up to 114 µM), for the others: top-dose activity change, negative = inhibition, hits mostly inhibitors. WRN helicase unwinding, fluorescent forked duplex, kinetic. Q14191; further: potency means the concentration at half of the fitted maximal effect; on the % scale 0 is the no-effect control and ±100 the full control effect; nearly all actives have a fitted effect of over 55% in size
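Kinetic fluorescence helicase assay: unwinding of a quenched forked DNA duplex (100 nM final) with 2 mM ATP final raises red fluorescence (525/598 nm). Compounds sat 15 min at room temperature with 20 nM WRN beforehand.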
TCR act: activators of T cell receptors. primary human leukocytes, anti-CD3, IL-2 HTRF, 48 h. Potency, µM (titrated, usually from 9.22 µM), inactives show at the highest dose activation of IL-2 secretion, most hits filed as activators. 330,000 tested, under 10 active; further: % of control where 0% means no effect
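IL-2 produced over 48 hr by a-CD3 bead-stimulated primary human leukocytes exposed to compounds was detected with a homogeneous time-resolved FRET immunoassay, 665nm acceptor signal after 320nm excitation.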
FEN1 inhibitor: blocks human flap endonuclease 1; Recombinant FEN1 flap cleavage, fluorescence, 15 min; Potency, µM (highest dose often 114 µM), without a hit: top-dose activity change, negative = inhibition, actives largely listed as inhibitors; 390,000 tested, 0.35% active; further: potency means the concentration at half of the fitted maximal effect; on the % scale 0 is the no-effect control and ±100 the full control effect; nearly all actives have a fitted effect of over 65% in size
Target sequence (P39748 whole entry, looked up): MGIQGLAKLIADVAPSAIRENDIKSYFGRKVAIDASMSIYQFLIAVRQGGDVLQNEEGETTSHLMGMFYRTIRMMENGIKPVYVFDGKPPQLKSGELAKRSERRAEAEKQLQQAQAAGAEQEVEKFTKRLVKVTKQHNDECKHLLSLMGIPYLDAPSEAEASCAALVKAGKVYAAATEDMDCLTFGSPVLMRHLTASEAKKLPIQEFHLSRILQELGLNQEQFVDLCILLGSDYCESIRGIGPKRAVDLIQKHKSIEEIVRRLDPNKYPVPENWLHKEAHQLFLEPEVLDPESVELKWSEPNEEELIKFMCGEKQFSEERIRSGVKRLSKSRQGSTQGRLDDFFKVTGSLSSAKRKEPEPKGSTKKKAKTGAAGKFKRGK
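Reaction started by adding substrate (50 nM final) to 10 nM enzyme after 15 min room-temperature compound preincubation. Reads at 0 and 15 min, with data normalized and fitted to a four-parameter Hill equation.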
PI5P4K alpha inh: PI5P4K alpha (human) kinase inhibition | P48426 | PI5P4Kalpha enzyme, ADP-Glo luminescence, 60 min; active compounds read low | max response, % | 330,000 tested, 1.2% active | AID 652105; active means max response of -50% or lower; inconclusive means between -30% and -50%; inactive means -30% or higher; further: value at the top dose of about 77 µM; on the % scale 0 is the no-effect control and ±100 the full control effect
Target sequence (P48426 whole entry, looked up): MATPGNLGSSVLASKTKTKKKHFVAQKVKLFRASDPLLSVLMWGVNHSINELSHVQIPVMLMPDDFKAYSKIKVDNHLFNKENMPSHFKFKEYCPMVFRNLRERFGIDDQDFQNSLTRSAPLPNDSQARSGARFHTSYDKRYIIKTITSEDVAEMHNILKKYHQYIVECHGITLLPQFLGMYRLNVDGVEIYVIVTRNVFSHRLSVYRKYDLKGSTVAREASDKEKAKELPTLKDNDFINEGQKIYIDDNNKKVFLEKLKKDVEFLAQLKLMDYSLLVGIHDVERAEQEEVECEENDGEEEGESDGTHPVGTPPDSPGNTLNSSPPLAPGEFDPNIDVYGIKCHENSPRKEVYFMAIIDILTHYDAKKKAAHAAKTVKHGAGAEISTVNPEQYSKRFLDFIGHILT
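Quantitative HTS of the MLSMR library against PI5P4Kalpha with substrate. ATP added last at 5 microM final; room temperature, 60 minutes. Remaining ATP depleted, ADP converted and read as luminescence.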
VDR inh: blocks the human vitamin D receptor; VDR-SRC2-3 peptide fluorescence polarization, 2 h; Potency, µM, for inactives: max response, negative = inhibition, usual class: inhibitors; 400,000 tested, 0.93% active; P11473; further: potency means the concentration at half of the fitted maximal effect; on the % scale 0 is the no-effect control and ±100 the full control effect
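Measured by FP: displacement of SRC2-3 coactivator peptide from VDR by library compounds, following a two-hour ambient incubation.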
PLK1 PBD inh: PLK1 (human) polo-box domain binding inhibition. Plk1 PBD binding of FITC phosphopeptide, fluorescence polarization. Potency, µM, inactives show max response, negative = inhibition, actives largely listed as inhibitors. 360,000 tested, 2.8% active; further: potency means the concentration at half of the fitted maximal effect; series mostly up to about 57 µM; on the % scale 0 is the no-effect control and ±100 the full control effect; nearly all actives have a fitted effect of over 65% in size
* marks the source's active call; other numbers are inactive results; u = inconclusive; x = not tested or not shown; [ ] = another dose, or the depositor's remark. Unless noted, the call rests on the fitted dose curve; in most records, active means well fitted curve in the direction sought with a large enough effect; inconclusive means small, poorly fitted or top-dose-only effect, or another doubt; inactive means no such curve, though single readings can be large; an effect the other way counts as inactive or inconclusive.

SMILES	WRN helicase inh	TCR act	FEN1 inhibitor	PI5P4K alpha inh	VDR inh	PLK1 PBD inh
O=S(=O)(NCCCN1CCOCC1)c1ccc(Cl)s1	4.9%	-0.1%	-4.5%	-26.5	u	8.44µM*
CCCn1cnc2c(=S)nc(N)[nH]c21	-8.9%	3.3%	16.5%	-16.6	0.4%	-0.4%
Clc1ccc2c(N/N=C/c3ccc(Br)cc3)ccnc2c1	-3.0%	0.3%[46.1 µM]	-16.0%	-73.3*	22.7%	-2.1%
CS(=O)(=O)Nc1cccc(-c2cn3c(n2)SCC3)c1	-11.2%	8.8%	20µM*	-3.1	u	u
COc1ccc(S(=O)(=O)Nc2cccc(-c3ccc4nncn4n3)c2)c(OC)c1	-24.4%	-3.1%	-6.7%	-3.8	u	16.8µM*
N#C/C(=C\c1cccc(Cl)c1)C(=O)c1ccccc1	-19.0%	-0.3%	u	-18.3	u	0.844µM*
Cc1ccc(S(=O)(=O)N2[C@@H](c3ccc(Br)cc3)C(C(=O)O)=CC[C@H]2c2ccc(Cl)cc2)cc1	-0.9%	-2.8%	-22.7%	-5.6	-25.7%	26.7µM*
Cc1ccccc1NC(=O)c1c(NC(=O)c2ccncc2)sc2c1CCC(C(C)(C)C)C2 (centres undefined)	x	x	-10.2%	x	-2.7%	x
CC(=O)Nc1ccc(NC(=O)c2ccco2)cc1	0.6%	-2.4%	-14.3%	-3.2	9.7%	-0.3%
Cc1cccc(/C=N/n2c(C3CCCCC3)n[nH]c2=S)c1	2.0%	14.9%	-17.9%	3.4	u	26.7µM*
Cc1ccnc(NC(c2ccccc2)c2ccc3cccnc3c2O)c1 (centres undefined)	-6.7%	4.0%	-18.3%	-4.3	u	u
O=C(COc1ccccc1C(=O)Nc1ccccc1)Nc1cccc([N+](=O)[O-])c1	x	x	15.4%	x	x	x
COc1ccc(C(=O)N/C(=C\c2cn(C)c3ccccc23)C(=O)N2CCN(C)CC2)cc1OC	-0.1%	-4.4%	-11.9%	-12.1	u	26.7µM*
CN(C)S(=O)(=O)Oc1cc(Cl)ccc1C(=O)Nc1ccc(F)cc1F	13.9%	-70.1%	1.8%	-3.6	-14.5%	23.8µM*
O=C1CCCN1CCCNc1ccc2nnc(CCC(=O)N3CCN(c4ccc(F)cc4)CC3)n2n1	8.2%	-6.8%	-2.7%	-0.4	-20.9%	26.7µM*
COc1ccc(NC(=O)CSc2nnc(C3CC3)n2N)cc1	15.1%	-4.0%	-0.3%	x	17.5%	0.3%
O=C(CN1CCN(Cc2ccc(F)cc2)C1=O)NCc1ccc(F)cc1	x	x	-2.7%	x	17.2%	x
Cc1ccc(-n2ncc(C(=O)NCCN3CCN(C)CC3)c2C2CCN(C(=O)OC(C)(C)C)CC2)c(C)c1	x	x	-7.3%	x	0.9%	x
O=C(NCCO)C(=O)Nc1cc2c3c(c1)CC(=O)N3CCC2	3.1%	-3.1%	1.3%	2.9	-13.0%	-17.2%
COc1ccc(C(=O)CN2CCN(CCN3C(=O)c4cccc5cccc(c45)C3=O)CC2)cc1	16.1%	-5.0%	u	-23.8	u	18.9µM*
COc1ccc(N2C(=O)CC(Sc3nc4ccccc4s3)C2=O)cc1 (centres undefined)	-17.4%	-1.7%	-5.2%	-18.4	6.2%	-14.8%
COc1cc(OC)c(NC(=O)Nc2sc3nc4n(c(=O)c3c2C)CCC(C)CC4)cc1Cl (centres undefined)	x	x	-7.2%	x	-13.7%	x
Cc1ccccc1NC(=S)NC(=O)c1cc(-c2ccccc2)nc2ccccc12	-4.1%	4.8%	-22.3%	-13.6	-6.8%	29.9µM*
Cc1ccc(C(=O)O)cc1N=Cc1cc(Br)cc(Br)c1O	u	4.4%[46.1 µM]	-3.0%	-55.8*	-16.7%	u
CCCSc1nc(O)c(C(c2ccc(OC)c(O)c2)c2c(O)nc(SCCC)n(C)c2=O)c(=O)n1C	u	5.8%[46.1 µM]	4.2%	-5.3	35.5µM*	9.47µM*
SMILES	WRN helicase inh	TCR act	FEN1 inhibitor	PI5P4K alpha inh	VDR inh	PLK1 PBD inh
COc1ccccc1N1CCN(C(=O)c2cnn(-c3ccc(C)c(C)c3)c2C2CCN(C(=O)OC(C)(C)C)CC2)CC1	x	x	-7.1%	x	4.0%	x
O=C(O)c1ccc2c(c1)-c1cc(C(=O)O)ccc1S2(=O)=O	11.0%	12.5%	-8.2%	-73.5*	-25.3%	-7.8%
Cc1ccccc1OCc1nnc(SC(C)C(=O)O)n1-c1ccccc1 (centres undefined)	12.8%	x	x	-54.2*	x	-6.7%
O=c1[nH]c(=O)c2nc3c4ccccc4c4ccccc4c3nc2[nH]1	u	-4.1%	u	11.9	-24.3%	21.2µM*
Cc1[nH]n2cnnc2c(=O)c1Br	-3.3%	-5.6%	16.1%	-51.2*	-16.7%	-1.6%
Cc1cccc(-n2c(N)cc(=O)nc2SCC(=O)Nc2ccc(F)cc2)c1C	x	x	16.1%	x	6.3%	x
Cc1ccc(-c2csc3nc4c5ccccc5c(NCCCN(C)C)nn4c(=O)c23)cc1	30.2%[57.1 µM]	10.3%	20µM*	-1.0	-11.8%	-4.6%
CC1CCN(C(=O)CCc2nnc3ccc(NCCCN4CCCC4=O)nn23)CC1	6.5%	7.8%	1.6%	4.4	-12.6%	-6.5%
CN(C)c1ncnc2ccc(-c3ccccc3C#N)cc12	x	x	x	x	3.8%	x
Cc1cccn2c(=O)c(/C=C(\C#N)c3nc4ccccc4s3)c(Oc3ccc(Br)cc3)nc12	x	x	u	x	79.4µM*	x
CCCCOC(=O)c1sc2nc(N3CCOCC3)c3c(c2c1N)CC(C)(C)OC3	1.6%	-6.1%	-11.1%	1.6	9.9%	-5.0%
O=C(O)CSc1nc2ccccc2[nH]1	4.4%	x	7.7%	-8.9	u	26.7µM*
Nc1ccccc1N=c1ssnc1Cl	-3.1%	-4.7%	1.3%	u	u	4.74µM*
Cc1ccc(S(=O)(=O)N2[C@@H](c3ccccc3)C(C(=O)O)=CC[C@H]2c2ccc(Cl)c(Cl)c2)cc1	2.0%	-5.4%	-17.2%	-5.6	u	u
CC(C)c1ccc(NC2CCCN(C(=O)c3cc(C(C)C)nc(N)n3)C2)cc1 (centres undefined)	8.6%	-1.9%	0.8%	1.3	-11.3%	26.7µM*
Cc1ccc(-c2nsc(NC(=O)c3oc4cc(C)c(Cl)cc4c3C)n2)cc1	x	x	-6.4%	x	11.6%	x
O=C(CC(C(=O)O)c1cccc(Cl)c1)c1ccccc1 (centres undefined)	-1.2%	-5.8%	-6.9%	6.2	-0.6%	3.5%
O=C(NCC1CCCO1)c1ccccc1NS(=O)(=O)c1ccc(Br)s1 (centres undefined)	-4.0%	5.4%	-0.3%	2.8	-8.7%	23.8µM*
O=[N+]([O-])c1cc(/C=N/n2c(-c3ccncc3)n[nH]c2=S)ccc1Cl	u	-1.2%	50.1µM*	u	0.3%	-22.0%
CSc1ccc(CNC(=O)c2cc3cc(S(=O)(=O)N4CCCCC4)ccc3n2C)cc1	x	x	6.8%	x	6.1%	x
CCn1cc(/C=C(\NC(=O)c2ccc(C)cc2)C(=O)NCCCn2ccnc2)c2ccccc21	x	x	-10.9%	x	-1.3%	x
Cc1nnc(C)n1/N=C/c1cccn1C	-0.1%	-0.2%	-5.5%	u	-16.3%	2.99µM*
O=C(O)c1[nH]c2ccccc2c1NS(=O)(=O)c1ccc(F)cc1	-7.0%	-1.1%	19.5%	-2.5	-4.1%	u
Clc1ccc(NNc2ccnc3cc(Cl)ccc23)cc1	11.6%	x	1.1%	-0.3	4.4%	7.9%
Cc1ccc(C(=O)Nc2nc(=O)n(C(=O)c3ccccc3C)s2)cc1	-6.5%	2.4%	-3.8%	u	22.4µM*	u
COCC(=O)N1CCC2(CCCN(c3cccc(-c4ccccc4)c3)C2)CC1	x	x	x	x	50.1µM*	x
COc1ccc(CNc2ncnc3ccc(-c4ccccc4OC)cc23)c(OC)c1	x	x	x	x	-7.2%	x
